# According to PubChem BioAssay:
# Activity calls are given as the source filed them.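 How the source made its calls: active means visually confirmed hit in the image check and inhibition above 20%; inconclusive means visually confirmed hit but inhibition not above 20%; inactive means no visual hit in the image check.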
# Assay: endothelial E-selectin expression blockers – imaging, HUVEC, immunofluorescence, MLSMR starter and 10KST1 sets, primary screen (AID 487);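 on inhibition: signal is fraction of cell area covered by stained E-selectin grains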;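 on nuclei count: 100% = median nuclei count of all wells on the same plate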
# Conditions: HUVEC TNFalpha-induced E-selectin immunofluorescence imaging, at 2 µM; inhibition: stronger effect = higher value; nuclei count: measured here: cell number, toxicity
Structure (SMILES),nuclei count [%],inhibition
Cc1cc(NC(CC(C)C)C(=O)O)nc(Cc2ccccc2)n1 (stereo not given),188,-117% (inactive)
CSc1nc2[nH]c3c(c2c2nnnn12)CCCC3,145,-139% (inactive)
CCOc1ccc(N2C(=O)CC(N)C2=O)cc1 (stereo not given),123,33.5% (inactive)
Cc1nn2cnc3sc4c(c3c2nc1=O)CCCC4,145,-186% (inactive)
Nc1c(C(=O)NCc2ccco2)sc2nc(N3CCOCC3)c3c(c12)CCCC3,169,21.6% (inactive)
CC(NC(=O)Nc1ccc(O)cc1)(C(F)(F)F)C(F)(F)F,151,-16.4% (inactive)
Cc1cccc(-c2nnc3n2N=C(c2ccccc2)CS3)c1,169,-55.5% (inactive)
N#Cc1nc(COc2ccccc2)oc1N1CCCC1,164,-281% (inactive)
COCCn1c(SCc2c(F)cccc2Cl)nc2c1c(=O)[nH]c(=O)n2C,115,-11.2% (inactive)
Cn1c(=O)[nH]c(=O)c2c1nc(Br)n2CCSc1nnnn1-c1ccccc1,177,-40.4% (inactive)
Cn1c(N)c(C#N)c(C#N)c1-c1ccccc1,183,-93.2% (inactive)
CCOC(=O)CC(=O)CSc1nnc2sc3ccccc3n12,174,27.3% (inactive)
CCc1nc(NC2CCCCC2)c(C#N)c2c1COC(C)(C)C2,153,-95.5% (inactive)
CCc1nc(N2CCOCC2)c(C#N)c2c1CCCC2,121,-105% (inactive)
COC(=O)c1ccc(C2/C(=C(\O)c3ccc4c(c3)OCCO4)C(=O)C(=O)N2CCCN(C)C)cc1 (stereo not given),91.5,1.3% (inactive)
C=CCOc1ccc(/C(O)=C2/C(=O)C(=O)N(CCCN3CCOCC3)C2c2ccccc2)cc1 (stereo not given),142,-152% (inactive)
Cc1cc(=O)oc2ccc(OCC(=O)N3CCc4ccccc43)cc12,180,-32.9% (inactive)
Cc1ccc(NC(=O)Cn2nc(C)c3ccccc3c2=O)cc1,134,-60.9% (inactive)
O=C(c1ccccc1)n1c(=S)nc2ccccn21,144,-18.3% (inactive)
CCC(C)Nc1nc(OC)nc(N(C)C#N)n1 (stereo not given),130,-32.5% (inactive)

Structure (SMILES),nuclei count [%],inhibition
Cc1[nH]nc(-c2ccc(O)cc2O)c1Oc1ccccc1,175,-110% (inactive)
O=C(NCCC1=CCCCC1)c1ccc(=O)oc1,163,33.5% (inactive)
c1ccc(-n2ncc3c(N4CCCC4)ncnc32)cc1,188,12.6% (inactive)
Cc1cc2c(c(=O)o1)C(CC(C)C)C(C#N)=C(N)O2 (stereo not given),167,-144% (inactive)
O=c1cc(-c2ccco2)nc(-c2cccs2)o1,99.4,7.4% (inactive)
O=C(Nc1nnc(SCc2ccccc2F)s1)c1ccco1,109,-62.9% (inactive)
CCN(CC)CCCN1C(=O)C(=O)/C(=C(/O)c2ccc(OC)cc2)C1c1ccco1 (stereo not given),185,43.5% (inactive)
Cn1c(=O)[nH]c2cc(Cl)cnc21,108,-133% (inactive)
C[N+]1(CCNC(=O)/C=N/O)CCCCC1,147,-76.5% (inactive)
COC(=O)c1ccc(C2/C(=C(\O)c3cccc(OC)c3)C(=O)C(=O)N2CCCN(C)C)cc1 (stereo not given),145,-82.8% (inactive)
Cc1cc(=O)oc(C)c1C(=O)n1nc(C)c2c1C[C@@H]1[C@H]2C1(C)C,176,-44.9% (inactive)
CCN(CC)CCNc1ncnc2c1[nH]c1ccc(OC)cc12,150,-67.9% (inactive)
Cn1c(=O)c2c(nc(Br)n2CCSc2nc3ccccc3o2)n(C)c1=O,175,32.7% (inactive)
CCc1ccc(-c2cn3nc(C)c(C)nc3n2)cc1,143,5.5% (inactive)
CCOC(=O)CSc1nc(N)c(C(=O)Nc2ccc(N(C)C)cc2)s1,188,-123% (inactive)
CCN(CC)Cc1cc(C(C)=O)ccc1OCC(C)C,164,3.7% (inactive)
Cn1c(NCc2ccccc2)nc2c1c(=O)n(Cc1ccc(Br)cc1)c(=O)n2C,171,-78.3% (inactive)
CC12CCC(=O)N1c1c(sc3nc(N4CCOCC4)c4c(c13)CCCC4)C(=O)N2 (stereo not given),122,-105% (inactive)
CCOc1ccc(-c2nc(C#N)c(N3CCN(CC)CC3)o2)cc1,129,-29.1% (inactive)
NC(=O)CSc1nnc2n(-c3ccccc3)c(=O)c3c4c(sc3n12)CCCCC4,193,-45.3% (inactive)
